This is one part of a sample in which hits are shown more often than they occur.
Giardia FBPA inh – inhibitors of Giardia lamblia fructose-1,6-bisphosphate aldolase; A8B2U2; 0.71% of 290,000 active; Potency, µM (top dose mostly 59.6 µM), for the others: at the highest dose activity, negative = inhibition, usual class: inhibitors; purified Giardia FBPA; note: potency is the fitted concentration of half-maximal effect; % is set by controls: 0 for no effect and ±100 for the full control effect; nearly all actives have a fitted effect of over 55% in size
Target sequence (A8B2U2 whole entry, looked up): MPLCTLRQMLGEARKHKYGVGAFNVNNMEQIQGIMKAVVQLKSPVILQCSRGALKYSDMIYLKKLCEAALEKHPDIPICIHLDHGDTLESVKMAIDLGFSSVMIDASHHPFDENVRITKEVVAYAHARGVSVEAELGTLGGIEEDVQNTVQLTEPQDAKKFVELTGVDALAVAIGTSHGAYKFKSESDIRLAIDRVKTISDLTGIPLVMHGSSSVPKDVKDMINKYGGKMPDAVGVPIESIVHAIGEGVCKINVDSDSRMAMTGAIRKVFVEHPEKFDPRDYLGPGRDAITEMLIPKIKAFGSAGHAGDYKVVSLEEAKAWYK
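40 nM FBPA preincubated 10 min at RT with compound (up to 57.5 uM final), then substrate plus GAPDH/TPI/NAD/arsenate coupling and diaphorase/resazurin added. Fluorescence read after 20 min at RT, 525/598 nm.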
CHX counter – counter-screen for Shiga toxin inhibitors: cycloheximide protein synthesis inhibition | cell reporter, cycloheximide protein synthesis inhibition counterscreen | max response, % | 12% of 300,000 active | AID 2314; in the data active = max response mostly above about 13%, no sharp cut-off; inactive = mostly below about 14%; note: read at 38.3 µM for the half of the compounds with a filed dose; 0% is about no effect
Shiga toxin inh – blocks Shiga toxin action in Vero cells; 9.2% of 290,000 active; inhibition, % at 38.7 µM; Vero cells, Shiga toxin protein synthesis inhibition reporter; in the data active = inhibition mostly above about 28%, no sharp cut-off; inactive = mostly below about 43%; note: 0% is about no effect
RE007 growth inh – less growth of the S. pombe RE007 Vpr strain | 0.21% of 360,000 active | Potency, µM (doses to about 92.2 µM), inactives show at the top dose activity change, negative = less growth, most hits filed as inhibitors | S. pombe RE007 Vpr strain, BacTiter-Glo ATP luminescence, 24 h | AID 651644; active = well fitted falling curve with a large enough effect; inconclusive = small, poorly fitted or top-dose-only effect; inactive = no such curve, though single readings can be large or run the other way; note: potency is the fitted concentration of half-maximal effect; % is set by controls: 0 for no effect and ±100 for the full control effect; nearly all actives have a fitted effect of over 50% in size
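Fission yeast strain RE007, carrying one chromosomally integrated HIV-1 vpr copy, was seeded at OD 0.01 in PMG+AL medium with 23 nL pinned compound. After 24 h at 30 °C and 99% humidity, viability was read by BacTiter-Glo luminescence.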
LmPK inhibitor – inhibitors of Leishmania mexicana pyruvate kinase. Potency, µM (titrated, usually from 57.5 µM), inactives show at the top dose activity change, negative = inhibition, usual class: inhibitors. 0.37% of 290,000 active. purified LmPK, Kinase-Glo ATP luminescence, 1 h; note: potency is the fitted concentration of half-maximal effect; % is set by controls: 0 for no effect and ±100 for the full control effect
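ATP generated from ADP (0.1 mM) and PEP (0.5 mM) by 0.1 nM LmPK over 1 h at room temperature (pH 7.2 imidazole buffer) was detected by coupled luciferase luminescence. Values were normalized to uninhibited and no-enzyme wells.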
TbPYK inhibitor – inhibitors of Trypanosoma brucei pyruvate kinase; Q57TT1; 0.12% of 410,000 active; Potency, µM (highest dose often 76.8 µM), for inactives: at the top dose activity, negative = inhibition, actives largely listed as inhibitors; TbPYK enzyme, Kinase-Glo Plus ATP luminescence, 45 min; note: potency is the fitted concentration of half-maximal effect; % is set by controls: 0 for no effect and ±100 for the full control effect; nearly all actives have a fitted effect of over 50% in size
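Readout: single end-point luminescence (Kinase-Glo Plus, 10 min). Reaction conditions were TbPYK/substrate plus 130 uM ADP, 45 min at RT, pH 7.2 TEA buffer. No-enzyme wells served as controls, and data were normalized before concentration-response fitting.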
* hit, by the source's call; ? = inconclusive; . = no result shown; [ ] = another dose, or the depositor's remark. Unless noted, calls come from the whole dose curve; as a rule, active = well fitted curve in the direction sought with a large enough effect; inconclusive = small, poorly fitted or top-dose-only effect, or another doubt; inactive = no such curve, though single readings can be large; an effect the other way counts as inactive or inconclusive.

SMILES	Giardia FBPA inh	CHX counter	Shiga toxin inh	RE007 growth inh	LmPK inhibitor	TbPYK inhibitor
COc1ccc(-c2nc(CNC(=O)NC3CCCCC3)c(C)o2)cc1	.	.	.	.	.	1%
COc1cccc(N(C(=O)c2ccco2)C(C(=O)NC2CCCC2)c2ccc(N(C)C)cc2)c1 (stereo not drawn)	-1%	20*	17	-26%	0%	-7%
CN(Cc1c(F)cccc1Cl)C(=O)c1cc2ccccc2o1	0%	37*	35	?	1%	2%
COc1ccccc1N1CCN(C(c2cc3cc(C)ccc3[nH]c2=O)c2nnnn2C2CCCC2)CC1 (stereo not drawn)	?	-8	-6	-9%	3%	0%
CCOC(=O)c1ccc(N2Cc3cc(C)c(C)cc3C2)cc1O	4%	19*	17	.	-5%	.
CC(=O)Nc1ccc2nc3c(=O)[nH]c(=O)[nH]c3nc2c1	.	-2	7	.	.	.
CC(=O)c1cccc(OCc2cc(C(=O)N(C)CCc3ccccn3)no2)c1	3%	15*	37	0%	-4%	0%
CC(=O)c1ccc(NC2=NS(=O)(=O)c3ccccc32)cc1	.	.	.	.	.	0%
COc1cccc(NC(=O)c2cc(-c3ccco3)nc3ccccc23)c1	.	.	.	11%	.	1%
Cc1ccc2nc(-c3ccc(N4C(=O)CC(N5CCC(C(N)=O)CC5)C4=O)cc3)sc2c1 (stereo not drawn)	1%	26*	33	.	-3%	.
COc1ccc(NC(=O)Cn2c(=O)n(Cc3ccccc3Cl)c(=O)c3cc(OC)c(OC)cc32)cc1OC	.	.	.	.	.	4%
O=C(COc1ccc(Br)cc1CO)Nc1ccc(F)cc1	3%	9.1*	35	-19%	3%	-2%
C(=N\Nc1nc(N2CCCCC2)nc(N2CCCCC2)n1)/c1c[nH]c2ccccc12	-14%	10	-4	-5%	1%	2%
CCOC(=O)Cn1c(=O)oc2cc(S(=O)(=O)N3CCN(c4cccc(C)c4C)CC3)ccc21	.	.	.	.	.	-2%
COc1cc(/C=C2/SC(=S)N(CC3CCCO3)C2=O)ccc1O (stereo not drawn)	-16%	21*	41*	-7%	-10%	2%
O=[N+]([O-])c1cc(/C=N/Nc2nc3ccccc3[nH]2)c(O)cc1O	?	43*	104*	-24%	0%	-13%
O=C(Nc1ccc(Cl)c(C(F)(F)F)c1)c1cc2nc(-c3ccc4c(c3)OCO4)cc(C(F)(F)F)n2n1	.	.	.	.	.	13%
COc1cccc(/C=C/C(=O)OCC(=O)Nc2ccc(Cl)c(S(=O)(=O)N(C)C)c2)c1	-7%	8	7	10%	-11%	-8%
CC(=O)N1CCC2(CC1)OC(=O)C(C)=C2C(=O)Nc1cc(C)ccc1C	.	.	.	.	.	1%[15.4 µM]
O=C(Nc1nc2ccccc2[nH]1)c1cccc(S(=O)(=O)N2CCOCC2)c1	-7%	39*	42*	-6%	3%	-10%
CCC(C(=O)OCC(=O)Nc1cc(C)ccc1OC)c1ccccc1 (stereo not drawn)	-11%	26*	32	12%	3%	-2%
O=C(Nc1nnc(SCc2ccc(F)cc2)s1)c1ccccn1	?	40*	93*	?	-2%	-7%
CCN(CC)c1ccc(C2NC(=O)c3ccccc3N2)cc1 (stereo not drawn)	.	.	.	5%	.	-3%
CCc1cc2c(=O)c(-c3nc(C)cs3)coc2cc1O	-10%	34*	38*	-2%	-13%	-3%
O=C(Nc1ccccc1Cl)C1CCN(Cc2cnn(-c3ccccc3)c2-n2cccc2)CC1	3%	27*	24	-13%	4%	-3%
SMILES	Giardia FBPA inh	CHX counter	Shiga toxin inh	RE007 growth inh	LmPK inhibitor	TbPYK inhibitor
COCCNc1c(-c2ccc(OC)cc2)nc2ccc(Cl)cn12	?	29	62*	-3%	-2%	-7%
NCCc1nc2ccccc2s1	1%	5	-5	9%	0%	-1%
Cc1nnc(SCc2ccccc2Cl)c2cc3occc3n12	.	.	.	.	.	-4%
Cc1nn(C)cc1C(=O)Nc1ccc2c(c1)OCCO2	-6%	43*	71*	5%	-2%	-23%
COc1cccc2c1CCC1CC(=O)CC[C@@]21C (stereo partly drawn)	4%	.	.	.	.	.
Cc1cc(Cl)ccc1Nc1ncccc1C(N)=O	-5%	69*	69*	-17%	1%	-1%
CCSc1ccccc1-c1nc(-c2ccncc2)no1	4%	26*	35	-7%	2%	-4%
O=C(Nc1ccc(Cl)cc1)C(NS(=O)(=O)c1cccs1)c1ccccc1 (stereo not drawn)	.	.	.	.	.	2%
Cc1ccc(SCC(=O)NCCc2ccc(F)cc2)cc1	-3%	-2	15	-7%	0%	0%
Cc1ccccc1CNC(=O)C1CCCCN1S(=O)(=O)c1ccc(F)cc1 (stereo not drawn)	.	.	.	.	.	9%
CC(Oc1ccc(F)cc1)C(=O)Nc1nc(-c2ccc(F)cc2)ns1 (stereo not drawn)	.	.	.	.	.	1%
Cc1cc(C)n(-c2ccc(C(=O)NC3CCCCC3)cc2)n1	-6%	21	40*	4%	-1%	-5%
Cc1ccc(NC(=O)CCOc2ccccc2)c(C)c1	14%	13*	39	.	4%	0%
CC(C)OC(=O)CC(=O)CSc1nc2c(cc1C#N)CCC2	-1%	14	24	12%	-1%	-3%
Cc1ccc(NC(=O)CSc2nccn2Cc2ccco2)c(C)c1	14%	52*	61*	-8%	-7%	-6%
CS(=O)(=O)N1CCC2(CCCN(c3cccc(-c4ccccc4)c3)C2)CC1	-10%	.	.	.	.	-5%
Cc1ccc(-n2cc(CN3CCN(Cc4nccn4C)CC3)c(-c3ccc(F)cc3)n2)cc1	4%	15*	57	-5%	3%	-9%
N#C/C(=C\c1cccs1)c1nc2ccccc2[nH]1	-13%	32*	107*	-2%	-10%	-3%
CCCn1c(=O)c2sccc2n2c(CCCC(=O)Nc3ccc(Oc4ccccc4)cc3)nnc12	.	.	.	.	.	-8%
CCOCCCNC(=O)c1ccccc1OC1CCN(S(C)(=O)=O)CC1	1%	12*	13	4%	-2%	-11%
CC(=O)c1cccc(NC(=O)N(c2ccccc2)c2ccccc2)c1	1%	3	.	12%	0%	1%
Cc1c(Cl)cccc1NC(=O)CSc1ncnc2c1sc1ccccc12	.	.	.	.	.	-2%
Cc1ccc(S(=O)(=O)c2cnc(SCC(=O)Nc3ccccc3C(F)(F)F)[nH]c2=O)cc1C	.	.	.	.	.	5%
CCC(=O)Nc1cccc(-c2cnc3ccccc3n2)c1	-1%	47*	36*	-22%	-16%	-1%
